Assay results reported in PubChem BioAssay AID504652 (National Center for Advancing Translational Sciences (NCATS), 2011).
Screen size: about 360,000 compounds; about 11,000 (3.1%) were called active. The full list was thinned out, with actives kept by preference. Unmarked numbers belong to inactive results. Cut-off read from the data, not from the text of the source: active = activity change below about -30%; inactive = the rest.

The compounds below were run against D(1A) dopamine receptor (Homo sapiens) (UniProt P21728) (assay: Antagonist of Human D 1 Dopamine Receptor: qHTS). Conditions: HEK293 TREx D1 cells, calcium flux, dopamine EC80; at 10 µM; stronger effect = lower value.
Method in brief: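 Calcium flux readout: force-coupled, inducible Hek293 Trex D1 line, cells induced overnight at 30 C with tetracycline, dye-loaded 30–90 min at RT. Antagonism scored against EC80 dopamine challenge given 180 s after compound.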
% is set by controls: 0 for no effect and ±100 for the full control effect.

D(1A) dopamine receptor (Homo sapiens), sequence (P21728 whole entry, looked up): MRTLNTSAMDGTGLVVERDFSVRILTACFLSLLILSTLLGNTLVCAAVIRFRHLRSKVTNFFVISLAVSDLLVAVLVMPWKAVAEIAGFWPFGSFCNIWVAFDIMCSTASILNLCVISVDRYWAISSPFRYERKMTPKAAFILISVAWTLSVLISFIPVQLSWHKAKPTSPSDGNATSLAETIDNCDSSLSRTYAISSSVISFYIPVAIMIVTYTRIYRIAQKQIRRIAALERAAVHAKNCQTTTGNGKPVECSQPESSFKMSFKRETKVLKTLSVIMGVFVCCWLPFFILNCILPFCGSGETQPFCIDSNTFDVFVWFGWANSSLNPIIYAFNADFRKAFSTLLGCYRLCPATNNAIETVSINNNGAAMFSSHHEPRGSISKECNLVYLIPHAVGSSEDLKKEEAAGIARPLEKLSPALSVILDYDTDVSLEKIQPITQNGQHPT

SMILES	activity change, negative = inhibition
CCCNC(=O)C(CC)n1nc(CC)n2c(cc3oc(C)cc32)c1=O (configuration not stated)	5.42%
O=[N+]([O-])c1ccc2[nH]c3c(c2c1)CCCC3O (configuration not stated)	-30.8% (active)
O=C(NCCNc1ccc([N+](=O)[O-])cc1Cl)c1ccccc1F	-1.54%
COc1cccc(N2C(=O)CN(Cc3ccccc3)C2=S)c1	1.81%
CCc1ccc(C2CC(=O)c3c([nH]c(C(=O)OCc4ccc(C)cc4)c3C)C2)cc1 (configuration not stated)	-10.1%
Cc1cn(C)c(CC(=O)NCc2ccccc2)c1C(=O)O	0.691%
CCCSc1nc2[nH]ncc2c(=O)[nH]1	-32.5% (active)
CCOC(=O)C1CCCN(S(=O)(=O)c2cc(-c3cc(C)no3)ccc2OC)C1 (configuration not stated)	-12.1%
COc1ccccc1C(=O)OCC(=O)NCCNC(=O)COC(=O)c1ccccc1OC	9.27%
C1=C(CCNc2ncnc3c2cnn3-c2ccccc2)CCCC1	-10.6%
COc1ccc(N2CCN(CCCNC(=O)C3CCN(S(=O)(=O)N4CCOCC4)CC3)CC2)cc1	5.25%
CCOc1ccc(N(C)S(=O)(=O)c2cc(-c3cnc(C)o3)ccc2OC)cc1	-5.97%
COC(=O)COc1cccc2c(=O)n(CC(=O)NCCc3ccc(OC)c(OC)c3)ccc12	19.9%
CCOC(=O)N1CCN(c2c(NCCN3CCN(c4ccccc4F)CC3)c(=O)c2=O)CC1	-21.9%
O=C(NCCCN1CCOCC1)c1cc(-c2ccc(Cl)cc2)on1	7.89%
CCOc1ccc(OCC)c(NC(=O)CN(c2ccc(C)cc2)S(=O)(=O)c2c(C)n[nH]c2C)c1	-7.76%
CN1CN(C)c2ccc([N+](=O)[O-])c3cccc1c23	1.14%
COc1ccc(C(=O)NC2CC(C)(C)NC(C)(C)C2)cc1OC	-30.4% (active)
CC(=O)Nc1cc(C(=O)NCc2ccc(F)cc2)ccc1Sc1ccc(F)cc1	3.13%

SMILES	activity change, negative = inhibition
Cc1ccc(NC(=O)c2oc3ccc(S(=O)(=O)N4CCCCC4)cc3c2C)cc1Cl	0.571%
COc1ccc(/C=C/c2nc(C#N)c(NCc3ccc(F)cc3)o2)cc1OC	-16%
O=C(c1cnn(-c2ccc(F)cc2)c1-n1cccc1)N1CCN(c2ccc(F)cc2)CC1	1.87%
COc1ccc(CN2C(=O)C(NC(=O)c3cccc(C)c3)(C(F)(F)F)N=C2c2ccccc2)cc1 (configuration not stated)	2.79%
CCOc1ccc(Nc2oc(/C=C/c3ccc(F)cc3)nc2C#N)cc1	-2.32%
COc1ccc(-c2noc(CCC(=O)N(C)c3ccccc3C)n2)cc1	-13%
CCOc1ccc(OCC)c(Nc2nc3ccccc3n3nnnc23)c1	1.86%
COc1ccc(N2CCN(C3=NS(=O)(=O)C(c4cccc(Br)c4)=C3C)CC2)cc1	-8.66%
Cc1cc2c(cc3c(SCc4cccc(Cl)c4)nnc(C)n32)o1	-2.95%
COc1ccc(C2Nc3ccccc3C(=O)N2Cc2ccccc2)cc1Cn1nnc2ccccc21 (configuration not stated)	12.5%
Cc1c(Cl)cccc1-c1ccc(CNCCCSc2nnnn2C)o1	-35% (active)
CC1CCN(S(=O)(=O)c2ccc3ncn(CC(=O)N(C)C4CCCCC4)c(=O)c3c2)CC1	-7.06%
Cc1ccc(C(=O)Nc2ccc(OCc3cc(=O)n4c5c(sc4n3)CCCC5)cc2)cc1	-13.4%
CCCCNC(=O)CSc1nc2cc3c(cc2c(=O)n1CCCCCC(=O)NCc1ccc2c(c1)OCO2)OCO3	-9.04%
Cc1ccc2ccc3c(c2n1)NS(=O)(=O)c1ccccc1-3	8.65%
Cc1ccc(N(C(=O)Cc2cccs2)C(C(=O)NCC2CCCO2)c2ccncc2)cc1 (configuration not stated)	-0.595%
CN(CC(=O)Nc1ccc(Cl)cc1)C(=O)c1ccc(COc2ccccc2)cc1	3.34%
C=Cc1ccc(Cn2c(C(=O)OC)cc3sc(C)cc32)cc1	21.5%
CCCCN(CC)C(=O)c1ccc2c(c1)OCO2	-2.46%

SMILES	activity change, negative = inhibition
COc1ccc(-n2nnnc2SCC(=O)c2ccc(OC)c(OC)c2)cc1	16.4%
O=C(NCCCN1CCOCC1)c1ccccc1NS(=O)(=O)c1ccc(F)cc1	-51.4% (active)
NS(=O)(=O)c1ccc(CNC(=O)c2cnccn2)cc1	9.99%
CC(C)(C)c1ccc(C(CC(=O)O)NS(=O)(=O)Cc2ccccc2)cc1 (configuration not stated)	-2.49%
Cc1ccc(NC(=O)Cn2c(=O)n(-c3ccccc3)c(=O)c3c4c(sc32)CCCC4)cc1	-4.05%
Cc1ccc2ncc(C(=O)Nc3ccc(OC(F)(F)F)cc3)c(=O)n2c1	0.312%
O=S(=O)(c1ccc(SCc2ccccc2)nc1)N1CCCCCC1	0.949%
COc1ccc(CNC(=O)c2cc3c(s2)-c2ccccc2OC3)cc1	-24.1%
COc1ccc(-c2c(C)c3ccc(O)c(CN4CCN(C)CC4)c3oc2=O)cc1OC	-44.5% (active)
Cc1ccccc1CNC(=O)C1CCCN(S(=O)(=O)N(C)c2ccc(F)cc2)C1 (configuration not stated)	-10.3%
CC(NC(=O)CCc1cn(Cc2ccccc2Cl)c2ccccc12)c1ccccc1 (configuration not stated)	-6.68%
Cn1ccnc1SCC(=O)Nc1ccc2c(c1)OCCO2	7.91%
O=C(O)C1CCCN1S(=O)(=O)c1ccc2c(c1)CCC2 (configuration not stated)	-38.4% (active)
CC(Nc1nc(N2CCOCC2)nc2ccccc12)c1ccccc1 (configuration not stated)	-48.3% (active)
Cc1ccc2c(c1)-c1c(cnn1CC(=O)Nc1ccccc1C#N)CO2	23.7%
Cc1ccccc1C(=O)OC1OC(=O)C(Cl)=C1Nc1ccccc1 (configuration not stated)	-22.8%
Cc1ccc(C)c(N2CCN(C(=O)Cc3c(C(=O)O)c(C)cn3C)CC2)c1	3.31%
COc1ccc(CCNc2ncnc3c2cnn3-c2ccc(C)cc2)cc1	-63.8% (active)
Cc1ccc(NS(=O)(=O)c2ccc(-c3coc(C)n3)cc2)c(C)c1	-39.4% (active)
